PINK1 expr mod – changes PINK1 expression; PINK1 immunofluorescence, high-content cytometry, 24 h; Potency, µM (series often up to 76.6 µM), without a hit: at the highest dose activation (PINK1 increase), hits mostly activators; 410,000 tested, 0.2% active; active = well fitted activation curve with a large enough effect; inconclusive = small, poorly fitted or top-dose-only effect; cell line not stated here; also: potency is read from the fitted curve at half-maximal effect; % of control where 0% means no effect; nearly all actives have a fitted effect of over 65% in size
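Compound titrations (5 concentrations, 24 h) on a stable cell line; DMSO and CCCP controls. Endpoint: fixed-cell PINK1 immunofluorescence with mitochondrial, cell and nuclear markers, scanned by microplate cytometer.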
ATXN viability – viability counter-screen for ATXN expression inhibitors; S2 cells (HEK-293 line with an ATXN2-luciferase reporter) viability, CellTiter-Fluor protease fluorescence, 24 h; Potency, µM (top dose mostly 56.7 µM), most hits filed as cytotoxic; 400,000 tested, 0.49% active; AID 651635; also: potency is read from the fitted curve at half-maximal effect; nearly all actives have a fitted effect of over 40% in size
SW480 rereplic – DNA re-replication induction in SW480 cells; SW480 DNA re-replication, Hoechst DNA content imaging, 48 h; Potency, µM (top dose mostly 46.1 µM), for inactives: top-dose re-replication activation, most hits filed as activators; 340,000 tested, 1.8% active; AID 624297; also: potency is read from the fitted curve at half-maximal effect; % of control where 0% means no effect; nearly all actives have a fitted effect of over 55% in size
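DNA re-replication was detected as more nuclei of elevated Hoechst intensity after 48 hr exposure to compound (23 nL pinned per well of 250 cells).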
ATXN2 expr inh – reduces ATXN2 reporter expression in HEK-293 cells | HEK-293 ATXN2-luciferase reporter, luminescence, 24 h | Potency, µM (highest dose often 57 µM), inactives show top-dose activity change, negative = inhibition, most hits filed as inhibitors | 360,000 tested, 0.72% active; also: potency is read from the fitted curve at half-maximal effect; % is scaled to controls: 0 for no effect and ±100 for the full control effect; nearly all actives have a fitted effect of over 55% in size
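qHTS (up to 57 uM final) was run with 24 h compound exposure of reporter cells at 37 °C. Each well was multiplexed: SteadyGlo luminescence measured ATXN2-luciferase expression after a fluorogenic Gly-Phe-AFC viability readout (25 uM final).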
IL1B secr inh – blocks inflammasome-driven IL-1 beta release. THP-1 LPS/ATP IL-1B secretion, AlphaLISA, 16 h; hits give low values. activity change, % at 57.5 µM. 360,000 tested, 4.7% active; in the data active = activity change below about -50%; inconclusive = mostly about -30% to -49%; also: % is scaled to controls: 0 for no effect and ±100 for the full control effect
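THP-1 cells pretreated 1 hr with compounds (up to 57.5 uM final), then stimulated with LPS (250 ng/mL final) plus ATP (1.25 mM final); secreted IL-1B measured by AlphaLISA after 16 hr, decreased signal indicating inhibition.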
MCF10A rerep – inducers of DNA re-replication in MCF 10A breast cells; Potency, µM (highest dose often 46.1 µM), without a hit: at the top dose activity, positive = re-replication, most hits filed as activators; AID 624296; MCF 10A DNA re-replication, Hoechst nuclear intensity, 48 h; 350,000 tested, 2.9% active; also: potency is read from the fitted curve at half-maximal effect; % of control where 0% means no effect; nearly all actives have a fitted effect of over 50% in size
Starred values were filed as active, the others as inactive; i = inactive; ? = inconclusive; nt = no result given; [ ] = dose if it differs, or a comment. Sampled rows, rich in hits. Any-hit rate of the full collection: about 7.1%. Unless noted, calls follow the shape of the dose curve; as a rule, active = well fitted curve in the direction sought with a large enough effect; inconclusive = small, poorly fitted or top-dose-only effect, or another doubt; inactive = no such curve, though single readings can be large; an effect the other way counts as inactive or inconclusive.

SMILES	PINK1 expr mod	ATXN viability	SW480 rereplic	ATXN2 expr inh	IL1B secr inh	MCF10A rerep
Cc1nnc(Sc2cc(NCCO)c([N+](=O)[O-])c3nonc23)s1	6.9%	nt	17.9%	-18.9%[11.3 µM]	2.0	?
COc1cccc(/C=C2\Oc3cc(OC(=O)N4CCOCC4)ccc3C2=O)c1	0.7%	i	-2.0%	12.1%	-3.1	1.5%
O=S(=O)(Nc1ccc(-c2nc3cccnc3s2)cc1)c1ccc(Cl)s1	3.4%	i	-1.9%	21.8%	8.9	8.2µM*
Cc1ccc(-c2nc(NCCN(C)C)c3ccccc3n2)cc1	-1.3%	i	?	-30.3%	-95.5*	-15.0%
Cc1ccc2[nH]c3c(=O)n(N)c(C)nc3c2c1	-0.6%	i	6.51µM*	4.6%	-1.6	31.1%
O=C(c1ccc2c(c1)OCO2)N(Cc1cc2cc3c(cc2nc1N1CCOCC1)CCC3)CC1CCCO1 (configuration not stated)	-0.5%	i	nt	nt	nt	nt
O=S(=O)(CC(CN1CCCCC1)N1CCCCC1)c1ccccc1 (configuration not stated)	2.0%	nt	?	nt	-96.7*	6.51µM*
Cc1nc2ccc(N)cc2s1	1.3%	i	0.7%	-0.7%	34.0	-4.3%
COc1ccc(-n2cc(CNC3CCN(C)CC3)c(-c3cccc(F)c3)n2)cc1	-1.5%	i	-1.9%[1.84 µM]	?	-62.8*	20.6µM*
CCOc1ccccc1CNC(=O)C1CCCN(c2nnc(C)c3c(C)n(-c4ccccc4)nc23)C1 (configuration not stated)	1.6%	7.94µM*	?	?	-8.4	14.6µM*
CCCCOc1cc(C)nc(NCc2ccccc2)n1	6.0%	i	?	-12.5%	20.2	?
COc1ccc(NC(=O)CSc2n[nH]c(C(C)C)n2)c([N+](=O)[O-])c1	-2.5%	nt	2.0%	-21.5%	-66.9*	1.0%
Cc1csc2nc(COc3ccccc3NC(=O)c3ccco3)cc(=O)n12	2.2%	i	nt	5.2%	nt	nt
O=[N+]([O-])c1ccc(-c2nc3ccc([N+](=O)[O-])cc3[nH]2)cc1	?	?	-4.5%[9.22 µM]	-31.6%	-90.6*	?
CSCCC(NS(=O)(=O)c1ccc(Cl)cc1)C(=O)OCc1cccc(Cl)c1 (configuration not stated)	9.6%	i	?	-11.8%	0.0	?
CCOC(=O)c1c(C)[nH]c(C)c1S(=O)(=O)N(C)CC(=O)N1CCN(c2cccc(Cl)c2)CC1	-1.6%	i	nt	-32.9%	nt	nt
Fc1ccc2c(c1)C(c1ccc(N3CCOCC3)cc1)=NNC(c1cccs1)=N2	-1.6%	?	-0.2%	-10.0%	-50.8*	24.0%
Cc1ccc2[nH]c3c(=O)n(CC(=O)Nc4ccccc4N4CCN(C)CC4)ncc3c2c1	-1.3%	i	20.6µM*	-5.7%	-5.2	?
Cc1ccc(C2(C)NC(=O)N(CC(=O)NCCN3C(=O)S/C(=C\c4cccnc4)C3=O)C2=O)cc1 (configuration not stated)	3.0%	?	5.8µM*	-11.3%	-29.8	40.2%
COc1cccc(CNC(=O)c2ccc(C)c(S(=O)(=O)N3CCCCC3)c2)c1	-0.6%	?	0.2%	-11.9%	-58.1*	?
Cc1ccc(-c2c[n+](CC(=O)Nc3ccc(C)cc3C)c3n2CCC3)cc1	0.3%	i	?	17.0%	-72.6*	?
CCC(=O)Oc1ccc(C/C(=N\O)c2ccc(O)cc2O)o1	?	i	?	-8.6%	-2.1	14.6µM*
CCOc1ccc(NC(=O)Cn2c(=O)n(Cc3ccc(C(=O)NCc4ccc(C)cc4)cc3)c(=O)c3ccccc32)cc1	1.6%	i	nt	8.5%	nt	nt
O=C(CN1C(=O)/C(=C\c2ccccc2Cl)Sc2ccccc21)NCCCN1CCOCC1	-0.8%	?	18.4µM*	-31.1%	?	18.4µM*
COc1ccc(C2CC(C(C)(C)C)=NN2c2ccc(S(N)(=O)=O)cc2)cc1 (configuration not stated)	1.6%	i	-14.8%	-1.1%	28.3	11.9%
SMILES	PINK1 expr mod	ATXN viability	SW480 rereplic	ATXN2 expr inh	IL1B secr inh	MCF10A rerep
COc1ccc(-c2oc3ccccc3c2C#Cc2cncn2C)cc1	-1.0%	?	?	?	?	18.4µM*
Cc1cc(C)cc(OCC(=O)Nc2ccc(N3CCCC3)cc2)c1	3.5%[38.3 µM]	i	-15.6%	-17.5%	-8.9	4.7%
Cn1c(Cl)cnc1C1CC(=O)c2cc(Cl)ccc2O1 (configuration not stated)	-2.0%	nt	10.3µM*	?	-95.1*	?
O=C(/C=C/c1cccnc1)c1cccc(O)c1	-1.0%	nt	?	?	-2.8	?
COc1ccc(-c2nc3cc(C)ccn3c2NC(=O)c2cccc(F)c2)cc1	1.1%	?	nt	8.2%	nt	nt
NC(=S)N=Nc1c(O)n(CCCl)c2ccc(Br)cc12	1.6%	?	-5.6%	?	-101.3*	?
COc1ccc(/C=C/C(=O)c2ccc(NC(=O)c3cccs3)cc2)cc1OC	-4.0%	i	?	18.1%	-65.8*	9.2µM*
O=C(NC1CCCCC1)C(C1CC1)n1c(=O)c(-c2cc3ccccc3[nH]2)nc2ccccc21 (configuration not stated)	nt	nt	nt	nt	-1.7	nt
COC(=O)c1ccc(-c2ccc(F)cc2)nc1C	-1.2%	i	29.1µM*	68.8%	-5.8	-5.6%
Nc1nc(-c2ccc(-n3nncc3-c3ccco3)cc2)cs1	4.9%	i	20.8%	3.5%	-13.4	23.1µM*
CSc1nc2c(c(-c3ccc(O)cc3)c1C#N)CCC2	1.6%	i	9.1%	-15.0%	19.8	25.9µM*
COc1cc(NC(=O)c2ccc(Cl)cc2)c(OC)cc1NC(=O)CN1CCOCC1	-1.0%	i	-2.6%	-3.9%	?	?
O=C(CSc1nc2c(c(=O)[nH]1)CCCC2)Nc1ccc(Br)cc1	4.1%	i	nt	-8.8%	nt	nt
CSc1ccccc1C(=O)NCc1nc(-c2cccc(NC(=O)c3ccoc3C)c2)oc1C	1.1%	nt	nt	nt	nt	nt
CC(C)(C)c1cccc(P(=O)(c2ccccc2)c2ccccc2)c1O	2.2%	i	?	40.0%	-71.0*	?
CCN(CC)S(=O)(=O)c1ccc(C(=O)NCCSc2c(-c3ccc(C)cc3)[nH]c3ccccc23)cc1	-0.2%	i	nt	14.7%	nt	nt
Cc1[nH]c2ccccc2c1-c1csc(N)n1	0.9%	i	-3.3%	-4.5%	-13.2	-13.4%
CCOC(=O)C(=O)Nc1nccs1	2.0%	i	-9.3%	nt	14.9	-2.4%

Screening results as filed in PubChem.
